Experimental data reported in PubChem BioAssay (Tox21).
Records with an inconclusive call do not appear. A call without a number means that no potency is given here. The source made the active and inactive calls. Unless noted, calls follow the shape of the full dose curve.

Tests used:
[1] = qHTS assay to identify small molecule agonists of the sonic hedgehog signaling (Shh) pathway (AID 1259368);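 also: NIH/3T3-derived 3T3Gli1-Luc cells carrying a stable Gli1-driven firefly luciferase reporter; series mostly up to about 92 µM; nearly all actives have a fitted effect of over 15% in size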
In short: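 Quantitative high-throughput format using a Gli1-driven firefly luciferase reporter line derived from NIH/3T3 cells. After a 24 hr compound treatment at 37 C and 5% CO2, luminescence reported Gli1 response element activity.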

[2] = qHTS assay to identify small molecule antagonists of the sonic hedgehog signaling (Shh) pathway (AID 1259369); also: nearly all actives have a fitted effect of over 45% in size; also: potency is read from the fitted curve at half-maximal effect
In short: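 Stable Gli1-Luc reporter NIH/3T3 clone; quantitative HTS in stimulated mode with conditioned medium. Luminescence measured after 24hr compound treatment at 37 C.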

[3] = target: Estrogen receptor beta (Homo sapiens) (UniProt Q92731); experiment: qHTS assay to identify small molecule agonists of the estrogen receptor beta (ER-beta) signaling pathway (AID 1259377; active = well fitted activation curve with a large enough effect in the signal ratio in the repeat runs, not every such curve was filed as active; the % refers to the signal ratio)
In short: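 ER-beta-UAS-bla HEK293T cells in medium with 2% charcoal-stripped FBS were exposed to compounds for 16 h at 37C. Beta-lactamase reporter activity was read as fluorescence after 2 h with LiveBLAzer B/G FRET substrate at room temperature.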

[4] = qHTS assay to identify small molecule agonists of the androgen receptor (AR) signaling pathway in the presence of an antagonist - cell viability counter screen (AID 1259379; active = well fitted curve in the direction sought with a large enough effect in the repeat runs; an effect the other way counts as inactive or inconclusive;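 also: MDA-kb2 human breast cancer cells carrying an MMTV luciferase reporter; series mostly up to about 92 µM; nearly all actives have a fitted effect of over 25% in size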)
In short: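 Nilutamide-containing (3.0uM final) MDA-kb2 cultures, 3,000 cells/well, were treated with compounds across 15 concentrations. After 16 hr at 37C with no CO2, cell viability was determined by CellTiter-Fluor fluorescence in the luciferase assay wells.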

[5] = qHTS assay to identify small molecule antagonists of the estrogen receptor beta (ER-beta) signaling pathway - cell viability counter screen (AID 1259382; active = well fitted curve in the direction sought with a large enough effect in the repeat runs; an effect the other way counts as inactive or inconclusive; also: nearly all actives have a fitted effect of over 55% in size; also: potency is read from the fitted curve at half-maximal effect)
In short: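 Viability is scored by CellTiter-Glo luminescence (30 min, room temperature) in ER-beta-UAS-bla HEK293T wells already read for reporter fluorescence. Compound exposure lasts 16 hr at 37C alongside 1nM 17-beta-estradiol in charcoal-stripped serum medium.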

[6] = target: Estrogen receptor (Homo sapiens) (UniProt P03372); experiment: qHTS assay to identify small molecule agonists of the estrogen receptor alpha (ER-alpha) signaling pathway in the presence of an antagonist (AID 1259383); also: top concentration of the series differs between compounds; nearly all actives have a fitted effect of over 15% in size
In short: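 Readout was ERE-driven luciferase luminescence in VM7Luc4E2 cells, which express full-length ER-alpha endogenously. Compounds were tested at 15 concentrations for 22hr alongside 10.0nM ICI-182,780 (final concentration).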

[7] = qHTS assay to identify small molecule agonists or antagonists of the thyroid stimulating hormone receptor (TSHR) signaling pathway - wild type cell line counter screen (AID 1259384)
In short: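 Counter screen in untransfected Hek293: compounds (15-point titration, triplicate) plus phosphodiesterase inhibitor Ro20-1724 added after 18 h plating; 30 min RT. Intracellular cAMP via competitive d2/cryptate immunoassay, 1 h incubation.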

[8] = target: Thyrotropin receptor (Homo sapiens) (UniProt P16473); experiment: qHTS assay to identify small molecule antagonists of the thyroid stimulating hormone receptor (TSHR) signaling pathway (AID 1259385); also: nearly all actives have a fitted effect of over 20% in size; also: potency is read from the fitted curve at half-maximal effect
In short: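 Antagonist mode: compound-treated TSHR-expressing HEK293 cells were stimulated with 1.5 ng/mL TSH (final) in presence of Ro20-1724 for 30 min at RT. HTRF cAMP detection after 1 h; each compound tested at 15 concentrations, triplicate.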

[9] = target: Progesterone receptor (Homo sapiens) (UniProt P06401); experiment: qHTS assay to identify small molecule agonists of the progesterone receptor (PR) signaling pathway (AID 1346784); also: nearly all actives have a fitted effect of over 30% in size
In short: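 PR-UAS-bla HEK 293T cells (beta-lactamase reporter under UAS) in 2% charcoal-stripped FBS, dosed with 23 nL compound after 6 hr, incubated 16hr at 37C. LiveBLAzer B/G FRET substrate added, fluorescence read after 2 hours.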

[10] = target: Progesterone receptor (Homo sapiens) (UniProt P06401); experiment: qHTS assay to identify small molecule antagonists of the progesterone receptor (PR) signaling pathway (AID 1346795; active = well fitted inhibition curve with a large enough effect in the signal ratio in the repeat runs, not every such curve was filed as active; the % refers to the signal ratio; also: potency is read from the fitted curve at half-maximal effect)
In short: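 PR-UAS-bla HEK293T cells with beta-lactamase reporter under UAS control, in 2% charcoal-stripped FBS, treated with compounds plus 1 nM promegestone (R5020, final) for 16 hr at 37C. Read-out: FRET beta-lactamase substrate fluorescence after 2 hr at room temperature.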

[11] = qHTS assay to identify small molecule antagonists of the progesterone receptor (PR) signaling pathway - cell viability counter screen (AID 1346798; active = well fitted curve in the direction sought with a large enough effect in the repeat runs; an effect the other way counts as inactive or inconclusive; also: nearly all actives have a fitted effect of over 50% in size; also: potency is read from the fitted curve at half-maximal effect)
In short: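 PR-UAS-bla HEK293T cells, 3,000/well in 2% charcoal-stripped FBS medium, dosed with compounds plus R5020 agonist and incubated 16 h at 37C. Viability then measured in the same wells by CellTiter-Glo luminescence after 30 min at RT.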

[12] = qHTS assay to identify small molecule agonists of the progesterone receptor (PR) signaling pathway - cell viability counter screen (AID 1346799); also: nearly all actives have a fitted effect of over 45% in size; also: potency is read from the fitted curve at half-maximal effect
In short: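 Counter screen in the PR-UAS-bla HEK293T wells (2% charcoal-stripped FBS, 16 h compound exposure at 37 C) after the bla read. CellTiter-Glo added, 30 min at room temperature, luminescence read as cell viability.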

[13] = qHTS assay to identify small molecule agonists of the TGF-beta/Smad signaling pathway - cell viability counter screen (AID 1346829; active = well fitted curve in the direction sought with a large enough effect in the repeat runs; an effect the other way counts as inactive or inconclusive; also: top concentration of the series differs between compounds; nearly all actives have a fitted effect of over 45% in size)
In short: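 Luminescence from CellTiter-Glo, read after a 30 min room-temperature incubation, gives cell viability of SBE-bla HEK 293T cells treated 5 hr with compounds at 37 C.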

[14] = qHTS assay to identify small molecule agonists of the TGF-beta/Smad signaling pathway (AID 1346859; active = well fitted activation curve with a large enough effect in the signal ratio in the repeat runs, not every such curve was filed as active; the % refers to the signal ratio; also: series mostly up to about 77 µM)
In short: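 SBE-bla HEK293T cells plated overnight, then compound exposure for 5 h at 37 C. Beta-lactamase reporter read with LiveBLAzer B/G FRET substrate after 2 h at room temperature, fluorescence at 405 nm excitation, 460/530 nm emission.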

[15] = target: Thyrotropin-releasing hormone receptor (Homo sapiens) (UniProt P34981); experiment: qHTS assay to identify small molecule antagonists of the thyrotropin-releasing hormone receptor (TRHR) signaling pathway (AID 1346877; active = well fitted inhibition curve with a large enough effect in the repeat runs, not every such curve was filed as active; also: series mostly up to about 51 µM)
In short: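 Kinetic fluorescence (3 min, 1 s resolution) following stimulation with TRH at 1 nM final; HEK293 cells bearing human TRHR; 5 min compound preincubation at RT; concentration-response over 15 points, triplicates.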

[16] = target: Estrogen receptor beta (Homo sapiens) (UniProt Q92731); experiment: qHTS assay to identify small molecule antagonists of the estrogen receptor beta (ER-beta) signaling pathway (AID 1259378; active = well fitted inhibition curve with a large enough effect in the signal ratio in the repeat runs, not every such curve was filed as active; the % refers to the signal ratio; also: potency is read from the fitted curve at half-maximal effect)
In short: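 Antagonist mode: compounds added to beta-lactamase reporter HEK293T ER-beta-UAS cells stimulated with E2 (1nM final), 16 hr at 37C. LiveBLAzer B/G FRET substrate, 2 hours room temperature, fluorescence read-out.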

[17] = qHTS assay to identify small molecule agonists of the estrogen receptor alpha (ER-alpha) signaling pathway in the presence of an antagonist - cell viability counter screen (AID 1259386; active = well fitted curve in the direction sought with a large enough effect in the repeat runs; an effect the other way counts as inactive or inconclusive;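 also: series mostly up to about 92 µM; cells exposed to compounds for 22 h at 37 °C before the viability read; nearly all actives have a fitted effect of over 30% in size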)
In short: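 In this counter screen, compound effects on VM7Luc4E2 viability were tested in the presence of the antagonist ICI-182,780 at 10.0nM final. Compounds were dosed at 15 concentrations, exposure lasted 22hr, and the CellTiter-Fluor signal was read.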

[18] = qHTS assay to identify small molecule antagonists of the TGF-beta/Smad signaling pathway - cell viability counter screen (AID 1346824; active = well fitted curve in the direction sought with a large enough effect in the repeat runs; an effect the other way counts as inactive or inconclusive; also: nearly all actives have a fitted effect of over 50% in size)
In short: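 Cytotoxicity counter-screen run in the same wells as the beta-lactamase Smad reporter read: CellTiter-Glo luminescence after 30 min at room temperature. HEK 293T SBE-bla cells had 5 hr compound exposure at 37 C with TGF-beta1 (0.25 ng/mL stock).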

[19] = qHTS assay to identify small molecule agonists of the estrogen receptor beta (ER-beta) signaling pathway - cell viability counter screen (AID 1259380; active = well fitted curve in the direction sought with a large enough effect in the repeat runs; an effect the other way counts as inactive or inconclusive; also: nearly all actives have a fitted effect of over 30% in size; also: potency is read from the fitted curve at half-maximal effect)
In short: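 Steps: plate ER-beta-UAS-bla HEK293T cells, rest 6 hr; add compounds in DMSO; incubate 16 hr at 37C, 5% CO2; add FRET substrate 2 hr; add CellTiter-Glo, wait 30 min at room temperature; read luminescence.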

[20] = target: Androgen receptor (Homo sapiens) (UniProt P10275); experiment: qHTS assay to identify small molecule agonists of the androgen receptor (AR) signaling pathway in the presence of an antagonist (AID 1259381); also: nearly all actives have a fitted effect of over 15% in size
In short: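 Reporter-gene luminescence from MDA-kb2 cells exposed 16hr at 37C (0% CO2) to 15-point compound titrations with 3.0uM final nilutamide as AR antagonist.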

Sequence of Thyrotropin receptor (Homo sapiens) (P16473 whole entry, looked up): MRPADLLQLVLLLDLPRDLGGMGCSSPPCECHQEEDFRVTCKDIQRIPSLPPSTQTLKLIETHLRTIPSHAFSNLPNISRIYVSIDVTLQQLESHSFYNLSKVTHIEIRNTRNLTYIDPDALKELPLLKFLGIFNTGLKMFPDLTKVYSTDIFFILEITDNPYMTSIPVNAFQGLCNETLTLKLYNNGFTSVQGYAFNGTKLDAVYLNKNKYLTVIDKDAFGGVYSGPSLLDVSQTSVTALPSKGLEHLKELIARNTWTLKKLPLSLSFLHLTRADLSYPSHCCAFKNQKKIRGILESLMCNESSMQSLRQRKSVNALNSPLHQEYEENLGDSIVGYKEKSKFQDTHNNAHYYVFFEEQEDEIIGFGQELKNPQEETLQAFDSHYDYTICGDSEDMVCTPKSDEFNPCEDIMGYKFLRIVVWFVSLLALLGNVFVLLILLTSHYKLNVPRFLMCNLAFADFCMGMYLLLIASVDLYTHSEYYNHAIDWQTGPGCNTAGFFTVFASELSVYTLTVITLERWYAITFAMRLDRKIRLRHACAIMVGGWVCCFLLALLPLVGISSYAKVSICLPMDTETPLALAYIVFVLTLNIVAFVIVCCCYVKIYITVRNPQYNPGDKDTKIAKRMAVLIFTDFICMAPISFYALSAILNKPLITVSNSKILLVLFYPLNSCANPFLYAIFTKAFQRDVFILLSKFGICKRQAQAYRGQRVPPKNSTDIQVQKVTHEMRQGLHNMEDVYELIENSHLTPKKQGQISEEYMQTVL
Sequence of Estrogen receptor (Homo sapiens) (P03372 whole entry, looked up): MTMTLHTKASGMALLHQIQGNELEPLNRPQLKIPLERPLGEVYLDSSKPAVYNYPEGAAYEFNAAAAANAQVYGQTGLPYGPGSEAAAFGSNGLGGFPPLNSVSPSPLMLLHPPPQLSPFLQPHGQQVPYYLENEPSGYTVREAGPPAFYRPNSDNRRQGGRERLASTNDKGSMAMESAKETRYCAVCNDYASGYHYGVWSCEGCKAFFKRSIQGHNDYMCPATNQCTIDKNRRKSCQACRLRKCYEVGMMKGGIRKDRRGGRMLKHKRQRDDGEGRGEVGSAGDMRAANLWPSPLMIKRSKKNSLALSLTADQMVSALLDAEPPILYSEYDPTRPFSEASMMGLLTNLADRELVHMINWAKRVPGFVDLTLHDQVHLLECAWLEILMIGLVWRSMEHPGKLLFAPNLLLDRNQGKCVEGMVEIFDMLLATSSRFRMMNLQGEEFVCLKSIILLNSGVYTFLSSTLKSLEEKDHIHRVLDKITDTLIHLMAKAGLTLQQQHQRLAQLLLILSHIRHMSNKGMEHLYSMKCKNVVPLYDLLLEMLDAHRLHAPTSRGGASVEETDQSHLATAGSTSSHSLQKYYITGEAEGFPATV
Sequence of Estrogen receptor beta (Homo sapiens) (Q92731 whole entry, looked up): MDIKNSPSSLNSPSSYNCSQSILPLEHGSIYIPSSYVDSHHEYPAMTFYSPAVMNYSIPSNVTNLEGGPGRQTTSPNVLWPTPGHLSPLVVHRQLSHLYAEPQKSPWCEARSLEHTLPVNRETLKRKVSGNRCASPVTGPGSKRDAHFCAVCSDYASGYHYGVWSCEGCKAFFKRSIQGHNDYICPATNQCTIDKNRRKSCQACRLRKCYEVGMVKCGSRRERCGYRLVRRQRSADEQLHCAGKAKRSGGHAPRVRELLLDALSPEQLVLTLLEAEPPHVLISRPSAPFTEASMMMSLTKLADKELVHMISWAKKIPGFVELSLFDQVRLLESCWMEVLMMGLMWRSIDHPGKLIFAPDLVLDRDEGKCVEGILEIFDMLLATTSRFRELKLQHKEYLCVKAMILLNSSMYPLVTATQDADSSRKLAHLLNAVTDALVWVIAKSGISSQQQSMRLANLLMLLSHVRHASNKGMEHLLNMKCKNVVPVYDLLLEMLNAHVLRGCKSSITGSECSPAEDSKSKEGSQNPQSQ
Sequence of Thyrotropin-releasing hormone receptor (Homo sapiens) (P34981 whole entry, looked up): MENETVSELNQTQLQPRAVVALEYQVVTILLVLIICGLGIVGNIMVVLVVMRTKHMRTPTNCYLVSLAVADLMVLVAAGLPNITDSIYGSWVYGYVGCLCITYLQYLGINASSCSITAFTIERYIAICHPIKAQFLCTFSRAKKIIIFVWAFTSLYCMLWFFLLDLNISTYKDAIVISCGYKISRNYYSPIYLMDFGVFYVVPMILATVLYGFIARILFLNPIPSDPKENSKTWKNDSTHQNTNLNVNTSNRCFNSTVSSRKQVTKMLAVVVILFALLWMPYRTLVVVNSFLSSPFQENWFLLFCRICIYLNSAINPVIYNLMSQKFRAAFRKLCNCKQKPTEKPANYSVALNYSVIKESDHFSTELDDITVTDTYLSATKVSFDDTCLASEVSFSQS
Sequence of Androgen receptor (Homo sapiens) (P10275 whole entry, looked up): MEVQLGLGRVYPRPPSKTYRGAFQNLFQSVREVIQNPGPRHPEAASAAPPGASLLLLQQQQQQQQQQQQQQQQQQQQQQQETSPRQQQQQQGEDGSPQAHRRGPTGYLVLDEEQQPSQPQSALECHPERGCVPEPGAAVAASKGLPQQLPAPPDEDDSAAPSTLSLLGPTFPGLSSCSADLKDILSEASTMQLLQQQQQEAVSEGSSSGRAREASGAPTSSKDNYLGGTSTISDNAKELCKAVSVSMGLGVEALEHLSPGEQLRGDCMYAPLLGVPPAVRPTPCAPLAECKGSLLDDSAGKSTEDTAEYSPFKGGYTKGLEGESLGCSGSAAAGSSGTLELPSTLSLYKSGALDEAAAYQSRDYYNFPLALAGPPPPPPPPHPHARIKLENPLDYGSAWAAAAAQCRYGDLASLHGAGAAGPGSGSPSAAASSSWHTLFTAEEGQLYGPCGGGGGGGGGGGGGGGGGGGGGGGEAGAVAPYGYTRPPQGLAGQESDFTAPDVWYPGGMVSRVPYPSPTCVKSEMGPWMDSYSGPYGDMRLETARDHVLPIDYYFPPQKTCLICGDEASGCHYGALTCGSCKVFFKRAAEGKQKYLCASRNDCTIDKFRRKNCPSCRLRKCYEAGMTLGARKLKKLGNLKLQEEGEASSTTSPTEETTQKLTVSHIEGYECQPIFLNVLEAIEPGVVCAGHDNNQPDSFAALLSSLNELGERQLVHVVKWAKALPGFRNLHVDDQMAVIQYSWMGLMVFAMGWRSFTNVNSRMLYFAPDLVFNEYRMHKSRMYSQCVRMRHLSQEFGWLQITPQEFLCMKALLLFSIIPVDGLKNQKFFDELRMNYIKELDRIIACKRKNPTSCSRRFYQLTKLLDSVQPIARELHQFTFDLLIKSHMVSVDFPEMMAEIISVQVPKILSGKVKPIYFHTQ
Sequence of Progesterone receptor (Homo sapiens) (P06401 whole entry, looked up): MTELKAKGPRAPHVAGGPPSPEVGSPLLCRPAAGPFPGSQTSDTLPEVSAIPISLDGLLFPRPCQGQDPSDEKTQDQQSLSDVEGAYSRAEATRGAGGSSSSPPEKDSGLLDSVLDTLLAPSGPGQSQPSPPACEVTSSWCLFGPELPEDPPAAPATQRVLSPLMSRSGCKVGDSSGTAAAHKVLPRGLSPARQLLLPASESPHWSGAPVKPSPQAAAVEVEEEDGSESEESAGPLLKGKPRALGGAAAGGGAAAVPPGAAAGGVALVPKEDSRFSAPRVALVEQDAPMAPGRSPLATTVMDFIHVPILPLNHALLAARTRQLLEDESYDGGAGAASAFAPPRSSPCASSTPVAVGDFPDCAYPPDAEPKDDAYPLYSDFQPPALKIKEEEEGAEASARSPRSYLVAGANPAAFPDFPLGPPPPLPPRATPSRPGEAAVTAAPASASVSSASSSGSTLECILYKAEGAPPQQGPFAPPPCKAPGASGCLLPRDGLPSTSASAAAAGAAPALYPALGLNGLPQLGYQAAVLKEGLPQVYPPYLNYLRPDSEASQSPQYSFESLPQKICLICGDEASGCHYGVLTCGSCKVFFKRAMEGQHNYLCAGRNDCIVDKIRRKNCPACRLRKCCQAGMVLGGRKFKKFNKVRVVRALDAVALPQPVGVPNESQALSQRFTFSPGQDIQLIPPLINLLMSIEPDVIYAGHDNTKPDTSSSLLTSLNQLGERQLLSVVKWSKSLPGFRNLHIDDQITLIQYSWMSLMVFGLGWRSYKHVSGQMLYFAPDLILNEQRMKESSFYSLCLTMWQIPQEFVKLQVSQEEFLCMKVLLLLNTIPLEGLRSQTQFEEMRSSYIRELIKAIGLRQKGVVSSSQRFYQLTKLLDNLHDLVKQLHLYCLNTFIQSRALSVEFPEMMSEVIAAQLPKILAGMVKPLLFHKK

| Structure (SMILES) | Potency [1] | Potency [2] | Potency [3] | Potency [4] | Potency [5] | Potency [6] | outcome [7] | Potency [8] | Potency [9] | Potency [10] | Potency [11] | Potency [12] | Potency [13] | Potency [14] | outcome [15] | Potency [16] | Potency [17] | Potency [18] | Potency [19] | Potency [20] |
| --- | --- | --- | --- | --- | --- | --- | --- | --- | --- | --- | --- | --- | --- | --- | --- | --- | --- | --- | --- | --- |
| C=C/C(C)=C/C/C=C(\C)CCC=C(C)C | inactive | 27.3 µM (active) | inactive | inactive | inactive | inactive | inactive | inactive | inactive | inactive | inactive | inactive | inactive | inactive | inactive |  |  |  |  |  |
| Cc1c(C)c2c(c(C)c1OC(=O)CCC(=O)OCCO)CC[C@@](C)(CCC[C@H](C)CCC[C@H](C)CCCC(C)C)O2 | inactive | inactive | inactive | inactive |  | inactive | inactive | inactive |  | 26.6 µM (active) |  |  | inactive | inactive | inactive | 13.3 µM (active) | inactive | inactive |  |  |
| C[C@@H](O[C@H]1OCCN(Cc2n[nH]c(=O)[nH]2)[C@H]1c1ccc(F)cc1)c1cc(C(F)(F)F)cc(C(F)(F)F)c1 | inactive | 13.3 µM (active) | inactive |  | 29.8 µM (active) |  | inactive |  |  |  |  |  | inactive | inactive | inactive |  | inactive | inactive | 26.6 µM (active) | inactive |
| c1csc(SSc2cccs2)c1 | inactive | 13.7 µM (active) | inactive |  |  |  | inactive | inactive |  | 8.63 µM (active) | 9.69 µM (active) | 9.69 µM (active) | inactive | inactive |  |  | inactive | inactive | 13.7 µM (active) |  |
| CCC1(CO)COCOC1 | inactive | inactive | inactive |  | inactive | inactive | inactive | inactive |  |  |  | inactive | inactive | inactive | inactive | inactive |  | inactive | inactive |  |
| CC[N+](CC)(CCNC(=O)C(=O)NCC[N+](CC)(CC)Cc1ccccc1Cl)Cc1ccccc1Cl | inactive | inactive | inactive |  | inactive | inactive |  |  | inactive | inactive | inactive | inactive | inactive | inactive | inactive | inactive |  | inactive | inactive |  |
| C[C@@H]1CN(CCCn2c3ccccc3c3ccccc32)C[C@H](C)N1 | inactive | 10.6 µM (active) | inactive |  | 11.9 µM (active) |  | inactive | 33.5 µM (active) |  | 29.8 µM (active) | 11.9 µM (active) | 11.9 µM (active) | inactive | inactive |  | 13.3 µM (active) | inactive |  | 10.6 µM (active) |  |
| O=C(Cn1ccnc1[N+](=O)[O-])NCCO | inactive | inactive |  | inactive | inactive | inactive | inactive | inactive | inactive | inactive | inactive | inactive | inactive | inactive |  | inactive | inactive | inactive | inactive | inactive |
| C[C@H]1C[C@H](O)c2ccsc2S1(=O)=O | inactive | inactive |  | inactive | inactive | inactive | inactive | inactive | inactive | inactive | inactive | inactive | inactive | inactive |  | inactive | inactive |  | inactive | inactive |
| CN1C[C@H](C(=O)N[C@]2(C)O[C@@]3(O)[C@@H]4CCCN4C(=O)[C@H](Cc4ccccc4)N3C2=O)C[C@@H]2c3cccc4[nH]cc(c34)C[C@H]21 | inactive | inactive | inactive |  |  | inactive | inactive | 11.9 µM (active) | inactive |  |  |  | inactive |  | inactive |  |  | inactive |  |  |
| NNC(=O)CP(=O)(c1ccccc1)c1ccccc1 | inactive | inactive | inactive | inactive | inactive |  | inactive | inactive | inactive | inactive | inactive | inactive | inactive | inactive | inactive | inactive | inactive | inactive |  |  |
| C[C@@H](O)[C@H]1C(=O)N2C(C(=O)O)=C([C@H]3CCCO3)S[C@H]12 | inactive | inactive |  | inactive | inactive | inactive | inactive | inactive |  |  | inactive | inactive | inactive | inactive |  | inactive | inactive | inactive | inactive | inactive |
| CCC(=O)OC | inactive | inactive |  | inactive | inactive | inactive | inactive | inactive | inactive | inactive | inactive | inactive | inactive | inactive | inactive | inactive | inactive | inactive | inactive | inactive |
| O=Cc1c2ccccc2c(Cl)c2ccccc12 | inactive | inactive |  |  | inactive | inactive |  |  | inactive |  | inactive | inactive | inactive | inactive |  | inactive | inactive | inactive | inactive |  |
